A selection: hits, their analogues and other compounds. The true share with any hit is near 6.5%.
TGFb SMAD3 inh: qHTS for Inhibitors of TGF-b | AID 588855, 2011 | HepG2 CAGA-GFP TGF-b/SMAD3 reporter, GFP fluorescence, 18 h; TGF-beta stimulated, 500 pg/mL final | 1.2% of 410,000 active | Potency, µM (titrated, usually from 46.1 µM), inactives show top-dose activity, negative = inhibition, usual class: inhibitors; note: potency is the fitted concentration of half-maximal effect; % is set by controls: 0 for no effect and ±100 for the full control effect; nearly all actives have a fitted effect of over 65% in size
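Cell-based qHTS in HEPG2 carrying a CAGA-GFP Smad reporter; compounds added before 500 pg/mL final TGF-beta, 18 h incubation at 37 degrees C, GFP fluorescence quantified per cell by imaging cytometry.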
HT1080-NT tox: qHTS for induction of synthetic lethality in tumor cells producing 2HG: qHTS for the HT-1080-NT fibrosarcoma cell line; HT-1080-NT fibrosarcoma viability, CellTiter-Glo ATP luminescence, 48 h; Potency, µM (series often up to 46.1 µM), for the others: at the top dose activity, negative = less viability, usual class: cytotoxic; 1.6% of 360,000 active; AID 686970, 2013;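 note: NT is the 2HG producing partner of a matched IDH1 knockdown line; potency is the fitted concentration of half-maximal effect; 0% = DMSO-treated cells and -100% = media-only wells without cells; nearly all actives have a fitted effect of over 55% in size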
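HT-1080-NT fibrosarcoma cells (2HG-overproducing), 750 cells/well in RPMI with 5% FBS, dosed after 2 h and incubated 48 h at 37C. CellTiter-Glo luminescence normalized to DMSO and no-cell wells; concentration-response curves fitted and classed.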
HepG2 viability: qHTS for Inhibitors of TGF-b: Cytotox Counterscreen; HepG2 CAGA-GFP viability, ATP luminescence, 18 h; Potency, µM (top dose mostly 46.1 µM), for the others: top-dose activity change, negative = cytotoxicity, hits mostly cytotoxic; 0.76% of 410,000 active; AID 588856, 2011; note: potency is the fitted concentration of half-maximal effect
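CellTiter-Glo luminescence gave cytotoxicity after 18 hours at 37 degrees C. The cells were HepG2 CAGA-GFP in 1% FBS DMEM, stimulated with 500 pg/mL TGF-beta after compound addition. %Activity was normalised to no-cell wells (complete cell-killing) and DMSO (no toxicity), and curves were fitted and classified.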
Giardia killer: Small Molecules that selectively kill Giardia lamblia: qHTS; Giardia lamblia trophozoite viability; activity change, % at 7.66 µM, hits read low; 0.15% of 340,000 active; in the data active = activity change below about -80%; inconclusive = between about -30% and that limit;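 note: parasites exposed to compound for two days anaerobically before the ATP read; % is set by controls: 0 for no effect and ±100 for the full control effect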
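Killing of trophozoites was scored by loss of ATP luminescence after a 48 hrs anaerobic exposure to compounds at 37 deg C, using 100 cells per well.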
IL1B secr inh: qHTS for Inhibitors of Inflammasome Signaling: IL-1-beta AlphaLISA Primary Screen; THP-1 LPS/ATP IL-1B secretion, AlphaLISA, 16 h; stronger effect = lower value; activity change, % at 57.5 µM; 4.7% of 360,000 active; AID 743279, 2014; in the data active = activity change below about -50%; inconclusive = mostly about -30% to -49%; note: % is set by controls: 0 for no effect and ±100 for the full control effect
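Secreted IL-1B measured by AlphaLISA bead assay after 16 h compound exposure of THP-1 cells; compounds (final up to 57.5 uM) added 1 h before LPS (250 ng/mL) and ATP (1.25 mM) stimulation; lower signal means less secretion.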
HT1080 IDH1KD tx: qHTS for induction of synthetic lethality in tumor cells producing 2HG: qHTS for the HT-1080-IDH1KD cell line; HT-1080 IDH1 knockdown viability, ATP luminescence, 48 h; Potency, µM (series often up to 46.1 µM), without a hit: at the top dose activity, negative = toxicity, hits mostly cytotoxic; 2% of 360,000 active;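 note: potency is the fitted concentration of half-maximal effect; 0% = DMSO wells and -100% = cell-free medium wells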
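Luminescent ATP read-out (CellTiter-Glo, 10 min at room temperature) after 48 h compound exposure at 37 °C gave viability of IDH1-knockdown HT-1080 cells. Activity was normalised to DMSO and cell-free wells, then fitted as concentration-response curves.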
Active calls of the source: *. Unless noted, calls come from the whole dose curve; as a rule, active = well fitted curve in the direction sought with a large enough effect; inconclusive = small, poorly fitted or top-dose-only effect, or another doubt; inactive = no such curve, though single readings can be large; an effect the other way counts as inactive or inconclusive.

`Cc1c(C#N)c2ccccc2n1CCOc1ccccc1F` gave TGFb SMAD3 inh inconclusive, HT1080-NT tox inconclusive, HepG2 viability 6%, Giardia killer 12, IL1B secr inh -27 and HT1080 IDH1KD tx -21%.
Screening Cc1c(/C=N\NC(=O)c2csc3ccccc23)cnn1C returned TGFb SMAD3 inh -10%, HT1080-NT tox -26%, HepG2 viability -9%, Giardia killer 13, IL1B secr inh 14 and HT1080 IDH1KD tx inconclusive.
`COc1ccc(NC(=O)/C=C/c2cc(Br)ccc2OC)cc1` gave TGFb SMAD3 inh 10%, HT1080-NT tox -1%, HepG2 viability -9%, Giardia killer -4, IL1B secr inh -16 and HT1080 IDH1KD tx 0%.
Screening O=C1C=CCC(/C=C/c2ccccc2)O1 (stereo unspecified) returned TGFb SMAD3 inh inconclusive, HT1080-NT tox inconclusive, HepG2 viability 13µM*, Giardia killer 4, IL1B secr inh -103* and HT1080 IDH1KD tx inconclusive.
For Cc1ccc(C)c(NC2=NC3(CCCCC3)N=C(N)N2)c1 the results were TGFb SMAD3 inh 21%, HT1080-NT tox 2%, HepG2 viability -5%, Giardia killer -10, IL1B secr inh -25 and HT1080 IDH1KD tx 0%.
O=C(c1ccccc1Br)N1N=C(c2ccccc2)CC1c1ccccc1F (stereo unspecified) was read as TGFb SMAD3 inh inconclusive, HT1080-NT tox -24%, HepG2 viability -10%, Giardia killer -19, IL1B secr inh -12 and HT1080 IDH1KD tx -18%.
Screening O=C(N/N=C/c1ccc(O)cc1)Nc1cccc2nsnc12 returned TGFb SMAD3 inh 0%, HT1080-NT tox inconclusive, HepG2 viability -18%, Giardia killer -8, IL1B secr inh -98* and HT1080 IDH1KD tx inconclusive.
Screening CCC(=O)Nc1cc(=O)[nH]c2ncnn12 returned TGFb SMAD3 inh 2%, HT1080-NT tox -2%, HepG2 viability -18%, Giardia killer -7, IL1B secr inh 26 and HT1080 IDH1KD tx -6%.
For Cn1c(NCCN2CCCC2)nc2cc(-c3ccsc3)sc2c1=O the results were TGFb SMAD3 inh -30%, HT1080-NT tox inconclusive, HepG2 viability -5%, IL1B secr inh -63* and HT1080 IDH1KD tx inconclusive.
For O=C(CN1CCC(Cc2ccccc2)CC1)NCCc1ccc(F)cc1 the results were TGFb SMAD3 inh inconclusive, HT1080-NT tox -12%, HepG2 viability -3%, Giardia killer -2, IL1B secr inh -69* and HT1080 IDH1KD tx -20%.
Cc1ccc(C)c(C2NC(=O)c3ccccc3N2)c1 (stereo unspecified) was read as TGFb SMAD3 inh -2%, HT1080-NT tox inconclusive, HepG2 viability -3%, Giardia killer -2, IL1B secr inh 10 and HT1080 IDH1KD tx 2.3µM*.
For O=C(N[C@@H]1C/C=C\C[C@@H](CC(=O)N(CCO)Cc2ccccc2)C(=O)NC[C@H](c2ccccc2)OC1=O)OCC1c2ccccc2-c2ccccc21 the results were TGFb SMAD3 inh inconclusive, HT1080-NT tox inconclusive, HepG2 viability -60%, Giardia killer 0, IL1B secr inh -6 and HT1080 IDH1KD tx -21%.
Fc1cccc(Cc2c(-c3ccco3)nc3ccc(Br)cn23)c1 was read as TGFb SMAD3 inh inconclusive, HT1080-NT tox inconclusive, HepG2 viability -97%, IL1B secr inh -24 and HT1080 IDH1KD tx 16µM*.
Screening Cc1cc(N2CCN(C)CC2)nc2ccc(NC(=S)N3CCN(c4ccccn4)CC3)cc12 returned TGFb SMAD3 inh -25%, HT1080-NT tox 16µM*, HepG2 viability -27%, Giardia killer -5, IL1B secr inh inconclusive and HT1080 IDH1KD tx inconclusive.
COc1ccc(S(=O)(=O)N(CCc2ccccc2)CC(=O)NCc2ccc(C)cc2)cc1 was read as TGFb SMAD3 inh inconclusive and HepG2 viability -9%.
Screening CN(C)c1cc[n+](CC(=O)Nc2ccc(Oc3ccccc3)cc2)cc1 returned TGFb SMAD3 inh 0%, HT1080-NT tox inconclusive, HepG2 viability -5%, Giardia killer 21, IL1B secr inh -77* and HT1080 IDH1KD tx inconclusive.
`Cc1ccc(Cl)cc1NC(=O)N1CCc2cc(S(=O)(=O)N3CCC(C)CC3)ccc21` gave HepG2 viability -7%.
COc1cc(C(=O)N/N=C/c2ccc(OC(=O)c3ccccc3Cl)cc2)ccc1O was read as TGFb SMAD3 inh 0%, HT1080-NT tox 0%, HepG2 viability -16%, Giardia killer 4, IL1B secr inh -72* and HT1080 IDH1KD tx -6%.
`O=C(CSc1ncnc2[nH]ncc12)Nc1nc(-c2ccc(F)c(F)c2)cs1` gave TGFb SMAD3 inh -18%, HT1080-NT tox -18%, HepG2 viability -18%, Giardia killer 0, IL1B secr inh -68* and HT1080 IDH1KD tx -6%.
CCOC(=O)N1CCN(C(=O)COc2ccc(S(=O)(=O)NCc3ccccc3)cc2)CC1 was read as TGFb SMAD3 inh -20%, HT1080-NT tox -6%, HepG2 viability -4%, Giardia killer 4, IL1B secr inh 0 and HT1080 IDH1KD tx -5%.
For Cc1ccc2c(c1)N(C(=O)N1CCC(C(=O)NCc3ccccc3F)CC1)CC(C)O2 (stereo unspecified) the results were TGFb SMAD3 inh 13µM* and HepG2 viability -48%.
`COc1cccc(CNc2nc3cc(-c4ccc(C(=O)N5CCN(C)CC5)cc4)sc3c(=O)n2C)c1` gave TGFb SMAD3 inh inconclusive, HT1080-NT tox 23µM*, HepG2 viability -44%, IL1B secr inh -20 and HT1080 IDH1KD tx 15µM*.
For O=S(=O)(c1ccc2ccccc2c1)n1cccn1 the results were TGFb SMAD3 inh -12%, HT1080-NT tox 12%, HepG2 viability -1%, Giardia killer 6, IL1B secr inh 29 and HT1080 IDH1KD tx 19%.
CCCCN(CC)C(=O)CSc1nc2c(sc3ccccc32)c(=O)n1CCc1ccccc1 was read as TGFb SMAD3 inh 18% and HepG2 viability -24%.
Screening Nc1nc(N)c2nc(CNc3ccc(C(=O)NC(CCC(=O)O)C(=O)O)cc3)cnc2n1 (stereo unspecified) returned TGFb SMAD3 inh 4% and HepG2 viability -37%.

Source: PubChem BioAssay
